# Measurements reported in ChEMBL document CHEMBL3988442, “University of Dundee, Small-Polar-MMV Screening Library” (2021).
# Target: AMP-activated protein kinase, AMPK (Homo sapiens) (UniProt P54646+O43741+P54619+Q9UGJ0+Q9Y478+Q13131+Q9UGI9)
# Test: AMP-dependent Kinase enzyme assay. An in vitro enzyme assay that detects ADP turnover that is directly proportional to AMPK activity. This uses naive AMPK that is activated during the assay with MK-8722
# Assay type: functional
# Design: scale not given: direction of the effect not stated beside the values
# Conditions: 30 µM
row,SMILES,Percent Effect [%]
1,CCN(C)Cc1cccc(CNC(=O)CSCc2ccncc2)c1,-11.3
2,CC(C)N(C)S(=O)(=O)c1ccc2c(c1)CCN(C(=O)c1ccccn1)C2,-446
3,CCOc1cc(F)ccc1NC1CCN(CC(F)(F)F)C1=O (stereo not given),-28.4
4,O=C(CCC1CCCO1)NCCCO (stereo not given),-4.81
5,OC(CNCCc1nnc2ccccn12)c1ccc2c(c1)OCO2 (stereo not given),17.2
6,Cc1ccc2occ(CN3CCN(c4ncccn4)CC3)c(=O)c2c1,-1.29
7,CC(C)[C@@H]1CN(C(=O)C2(c3ccccc3)CC2)C[C@H]1C(=O)O,-2.56
8,CC(C(N)=O)N1CCN(c2ncc(Cl)cn2)CC1 (stereo not given),-1.99
9,O=S(=O)(NCCc1cn2ccccc2n1)N1CCOCC1,3.56
10,COc1cccc(-c2ncc(CN3CC[C@H](CO)[C@@H](O)C3)s2)c1,-0.478
11,Cc1cc(-c2cnc(N3CCC(O)CC3)nc2C(C)C)on1,20.1
12,CC(C)N(Cc1ccccn1)C(=O)CCC(=O)c1ccc(F)cc1F,-0.0134
13,CC(C)Oc1cccc(F)c1C(C(=O)O)N1CCCC1 (stereo not given),8.59
14,O=S(=O)(NCCCn1cncn1)c1ccc2c(c1)OCCO2,8.28
15,O=C(CN1CC(c2nc(-c3ccco3)no2)C1)NCc1ccc(F)cc1,1.74
16,O=C(NCC(F)(F)F)c1ccc(-n2cncn2)nn1,-2.06
17,CNC(=O)c1cccnc1NCc1ccc(-n2cccn2)cc1,-0.487
18,CC(C)COc1cncc(N2CCCN(CC(F)(F)F)CC2)n1,3.81
19,O=C(NCCS(=O)(=O)N1CCN(c2ncccn2)CC1)c1ccccc1,-4.77
20,CCc1nc2n(n1)CC(NCc1nc3ccccc3nc1C)CC2 (stereo not given),-2.35
